# Measurements: PubChem BioAssay (NCATS)
# Results filed as inconclusive are left out. Calls of active or inactive are those of the source. The call rests on the fitted dose curve; in most records, active means well fitted cell-killing curve with a large enough effect; inconclusive means small, poorly fitted or top-dose-only effect, or effect the other way; inactive means no such curve, though single readings can be large or run the other way.
# Experiment: Viability qHTS for spleen associated tyrosine kinase inhibitor (SYKi) naive MV4-11 cells (AID 1963823); further: nearly all actives have a fitted effect of over 40% in size
# Conditions: MV4-11 AML viability, CellTiter-Glo luminescence, 72 h; series mostly up to 45 µM; viability (% of control): at the top concentration
# Method in brief: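 Read-out: CellTiter-Glo luminescence. Exposure: 72 hr, 37 C, 5% CO2, 95% humidity. Cells: MV4-11 without SYK inhibitor history, 500/well, qHTS format.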
# Potency means the concentration at half of the fitted maximal effect.
SMILES,viability (% of control),Potency
C/C=C(/C)C1C=CC2CC(C)CC(C)C2C1/C(O)=C1\C(=O)NC(CC(C)(O)C(=O)O)C1=O (stereo not drawn),70.3% [at 17.3 µM] (inactive),
CC(C)C1(OO)C=C2C(=O)CC3C(C)(C(=O)O)CCCC3(C)C2CC1 (stereo not drawn),81.7% (inactive),
C[C@]12CC[C@@H](O)C[C@@H]1CC[C@@H]1[C@@H]2CC[C@]2(C)C(=O)[C@@H](Br)C[C@@H]12,,16400 nM (active)
C[C@]12CCC(=O)C=C1CC[C@@H]1[C@@H]2[C@@H](O)C[C@]2(C)C(=O)CC[C@@H]12,82.3% (inactive),
C[C@H]1C(=O)O[C@H]2[C@H](O)[C@]34C5OC(=O)[C@]3(O[C@@H]3OC(=O)[C@H](O)C34[C@H](C(C)(C)C)[C@H]5O)C12O (stereo partly drawn),93.7% [at 17.3 µM] (inactive),
C[C@H](CCC(=O)O)C[C@H](C)C[C@H](C)C(=O)/C=C(\O)[C@H](C)C[C@H](C)C/C=C/[C@@H](C)[C@@H](O)[C@@H](C)[C@@H](O)C[C@@H]1CC[C@@](C)([C@H]2CC[C@@](C)([C@@H](C)O)O2)O1,,2520 nM (active)
CCN1CC2(COC)C3[C@@H](OC)C4C1C3(C1C[C@]3(O)[C@H](OC(=O)c5ccccc5)C1[C@]4(OC(C)=O)[C@@H](O)[C@@H]3OC)[C@H](OC)C[C@H]2O (stereo partly drawn),88.3% (inactive),
CCCSP(=O)(OCC)SCCC,,16 nM (active)
Clc1ccc(N2C[C@H]3CC[C@@H](C2)N3)nn1,115% (inactive),
CC(=O)OC[C@]12[C@H](OC(C)=O)C(=O)[C@@H]3[C@@H](O)[C@@]14O[C@@]3(C)COC(=O)c1cccnc1[C@@H](C)[C@H](C)C(=O)O[C@@H]([C@H](OC(C)=O)[C@@H]2OC(C)=O)[C@]4(C)O,,5440 nM (active)
COC1=CC(=O)O[C@@H](CCc2ccccc2)C1,82.3% (inactive),
COCC1OC(=O)c2coc3c2C1(C)C1=C(C3=O)C2CCC(=O)C2(C)CC1O (stereo not drawn),76.6% (inactive),
COc1cccc(NCC(F)Cn2c3ccc(Br)cc3c3cc(Br)ccc32)c1 (stereo not drawn),,2060 nM (active)
C[C@@H]1C[C@@H](O)[C@]2(O)O[C@@H]3C[C@@]4(C=O)C(CC[C@@H]5C4CC[C@]4(C)[C@@](O)(C6=CC(=O)OC6)CC[C@]54O)C[C@H]3OC2O1 (stereo partly drawn),,796 nM (active)
COc1cc2c(cc1OC)[C@@]13CCN4CC5=CCO[C@H]6CC(=O)N2[C@H]1[C@H]6[C@H]5C[C@H]43,77.8% [at 17.3 µM] (inactive),
Nc1ccn(CC(CO)OCP(=O)(O)O)c(=O)n1 (stereo not drawn),80.7% (inactive),
CC(C)(C)NCC(O)c1ccccc1Cl (stereo not drawn),76.6% (inactive),
C[C@]12CC[C@H](O[C@@H]3O[C@H](CO)[C@@H](O)[C@H](O)[C@H]3O)CC1=CC[C@@H]1C2CC[C@]2(C)[C@@H](C3=CC(=O)OC3)CC[C@]12O (stereo partly drawn),,2730 nM (active)
COC(=O)N1CCN(C(=O)Cc2ccc(Cl)c(Cl)c2)[C@@H](CN2CCCC2)C1,68.9% (inactive),

SMILES,viability (% of control),Potency
C=CCN1CC[C@]23c4c5ccc(O)c4O[C@H]2[C@@H](O)CC[C@@]3(O)[C@H]1C5,53.5% (inactive),
COc1ccc(CN(C(=O)[C@@H](N)Cc2c(C)cc(C(N)=O)cc2C)[C@@H](C)c2ncc(-c3ccccc3)[nH]2)cc1C(=O)O,93.3% (inactive),
CC(=O)OC1CC(O)C(C)(C)C2CC(OC(C)=O)C3(C)C(CCC4(C)C(c5ccoc5)C(=O)C5OC543)C12C (stereo not drawn),69.8% [at 17.3 µM] (inactive),
C=CC(C)(O)CC/C=C(\C)C(=O)O[C@H]1[C@H](O)[C@@H](CO)O[C@@H](OC(=O)[C@]23CCC(C)(C)CC2C2=CCC4[C@@]5(C)CC[C@H](O[C@@H]6O[C@H](CO[C@@H]7OC[C@H](O)[C@H](O)[C@H]7O[C@@H]7OC[C@@H](O)[C@H](O)[C@H]7O)[C@@H](O)[C@H](O)[C@H]6O)C(C)(C)C5CC[C@@]4(C)[C@]2(C)CC3)[C@@H]1OC1OC(C)C(O[C@@H]2OC[C@@H](O)[C@H](O[C@@H]3OC[C@@H](O)[C@H](O)[C@H]3O)[C@H]2O)C(O)C1O (stereo partly drawn),65.2% [at 9.25 µM] (inactive),
S=C(NC1CCCCC1)N1CCC(c2cnc[nH]2)CC1,74.1% (inactive),
CN1CCc2cc3c(cc2C1C1OC(=O)c2c1ccc1c2OCO1)OCO3 (stereo not drawn),84.8% (inactive),
CCCCCCC1C(=O)O[C@H](C)[C@H](NC(=O)c2cccc(NC=O)c2O)C(=O)O[C@@H](C)[C@@H]1OC(=O)CC(C)C (stereo partly drawn),,517 nM (active)
N[C@@H](Cc1ccc(Oc2cc(I)c(O)c(I)c2)c(I)c1)C(=O)O,69.4% (inactive),
Nc1ccc(Cl)cc1C(=O)c1ccccc1F,54.4% (inactive),
N#CC(O[C@@H]1O[C@H](CO)[C@@H](O)[C@H](O)[C@H]1O)c1ccccc1 (stereo partly drawn),73.2% (inactive),
O=C1N[C@@H](Cc2ccccc2)CN2CCCC[C@@H]12,72.2% (inactive),
CN1CN(c2ccccc2)C2(CCN(CCCC(=O)c3ccc(F)cc3)CC2)C1=O,75.2% (inactive),
C=C1C2(C)CC3C(C)(O)C4=CC(=O)OC(C)(C)C4=CCC3(C)C13C(=O)OC(C)C3(O)C2=O (stereo not drawn),65.4% [at 17.3 µM] (inactive),
COc1cc2cc(c1Cl)N(C)C(=O)C[C@H](OC(=O)C(C)C)[C@]1(C)O[C@@H]1[C@H](C)[C@@H]1C[C@@](O)(NC(=O)O1)[C@H](OC)/C=C/C=C(\C)C2,2.69% (inactive),
CN(CC[C@H](N)CC(=O)N[C@H]1C=C[C@@H](n2ccc(N)nc2=O)O[C@@H]1C(=O)O)C(=N)N,83.5% [at 9.25 µM] (inactive),
CCc1[nH]c2ccc(OC)cc2c1CCN(C)C,,10300 nM (active)
CC(C)(NC(=O)[C@@H](N)Cc1ccc(O)cc1)C(=O)N[C@@H](Cc1cc2ccccc2[nH]1)C(=O)N[C@@H](Cc1ccccc1)C(=O)O,,3350 nM (active)
CC(=O)O[C@@H]1CC2C(C)(C)C(=O)C=C[C@]2(C)C2CC[C@]3(C)C(=CC(=O)O[C@H]3c3ccoc3)[C@@]21C (stereo partly drawn),,11600 nM (active)
COC(=O)[C@@]12C(=O)C(C)C(=O)[C@]1(C)C(C)=C[C@H]1[C@]3(C=O)CC[C@H](OC(C)=O)C(C)(C)[C@H]3CC[C@@]12C (stereo partly drawn),56.9% [at 17.3 µM] (inactive),
